FadD28 binding: blocks FadD28 binding to the bisubstrate probe; fluorescence polarization; inhibition, % at 12.5 µM; 0.22% of 360,000 active; in the data active means inhibition above about 8.5%, passing the limit was not always enough
Rv3671c protease: inhibitors of M. tuberculosis serine protease Rv3671c. P9WHR9. inhibition, % at 5.96 µM. AID 2606. 0.048% of 320,000 active; in the data active means inhibition above about 38%;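 further: extracellular domain of Rv3671c used as enzyme; 0% = enzyme with DMSO and 100% = no enzyme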
BioA inh: blocks M. tuberculosis BioA enzyme activity. purified M. tuberculosis BioA enzyme, plate reader. inhibition, % at 9.99 µM. 0.096% of 360,000 active; in the data active means inhibition above about 40%
Mtb FBA inh: inhibits M. tuberculosis FBA enzyme. AID 588726. 2.3% of 360,000 active. purified M. tuberculosis FBA, fluorescence read-out. inhibition, % at 1 µM;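 further: 0% = vehicle and 100% = reference inhibitor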
Target sequence (P9WQA3 whole entry, looked up): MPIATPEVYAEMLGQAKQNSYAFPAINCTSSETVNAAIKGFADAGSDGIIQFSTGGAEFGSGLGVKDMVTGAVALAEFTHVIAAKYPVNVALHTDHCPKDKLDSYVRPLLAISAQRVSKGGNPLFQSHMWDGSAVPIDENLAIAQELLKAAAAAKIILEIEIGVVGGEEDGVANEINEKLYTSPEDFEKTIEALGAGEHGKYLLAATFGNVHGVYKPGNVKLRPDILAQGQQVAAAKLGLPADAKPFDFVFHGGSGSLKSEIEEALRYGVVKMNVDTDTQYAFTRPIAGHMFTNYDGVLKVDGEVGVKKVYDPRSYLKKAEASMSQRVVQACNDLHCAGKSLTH
GDH-TPI counter-1: counter-screen for M. tuberculosis FBA inhibitors: GDH-TPI coupled enzymes; GDH-TPI coupled enzyme counterscreen, NADH absorbance; inhibition, % at 4.8 µM; 1.2% of 360,000 active; AID 588335; in the data active means inhibition above about 30%;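 further: 0% = DMSO wells and 100% = wells lacking the enzyme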
Mtb FBA confirm: confirmation of M. tuberculosis fructose-bisphosphate aldolase inhibitors | shares compounds with Mtb FBA inh | purified M. tuberculosis FBA, fluorescence read-out | inhibition, % at 1 µM | 78% of 5,600 active;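 further: 0% = vehicle wells and 100% = reference inhibitor wells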
GDH-TPI counter-2: counter-screen for M. tuberculosis FBA inhibitors: GDH-TPI coupled enzyme inhibition; shares compounds with Mtb FBA inh; GDH-TPI coupled enzyme counterscreen, fluorescence; inhibition, % at 1 µM; 81% of 5,600 active; AID 652141; in the data active means inhibition above about 10%
GDH-TPI dose: counter-screen for M. tuberculosis FBA inhibitors: GDH-TPI dose response | 79% of 170 active | IC50, µM | GDH-TPI coupled enzyme assay, fluorescence, artifact counterscreen | shares compounds with Mtb FBA inh; call rule not given here
* = called active by the depositor; · = no result shown; + = active, no number. A selection: hits, their analogues and other compounds. The true share with any hit is near 3%. Unless noted, no stated cut-off is given here; in the data, active means inhibition above about 27%; inactive means the rest.

SMILES	FadD28 binding	Rv3671c protease	BioA inh	Mtb FBA inh	GDH-TPI counter-1	Mtb FBA confirm	GDH-TPI counter-2	others
COc1ccc(CCNC(=O)c2cc3c(=O)n4ccccc4nc3n(CCCN3CCOCC3)c2=N)cc1	-4	-7	1	14	13	·	·
C[C@@H]1CCCCO[C@H](CN(C)S(=O)(=O)c2ccccc2)[C@H](C)CN([C@@H](C)CO)C(=O)c2cc(NC(=O)CCCN(C)C)ccc2O1	·	·	1	·	·	·	·
C[C@@H]1CN([C@@H](C)CO)C(=O)c2cc(-c3ccccc3F)cnc2O[C@@H]1CN(C)Cc1ccccc1	·	·	0	·	·	·	·
O=C(CN1CCCCCC1)NCC1CCCO1 (stereo unspecified)	0	0	·	97*	-3	80*	73*
CCS(=O)(=O)Nc1c(C(=O)O)[nH]c2ccccc12	0	8	1	46*	-3	76*	63*
CN1C(=O)c2cc(NC(=O)Nc3ccccc3Cl)ccc2OC[C@H]2O[C@H](CC(=O)O)CC[C@@H]21	·	·	6	·	·	·	·
CCOC(=O)c1sc2nc(CC(=O)OC)nc(NCCN3CCOCC3)c2c1C	-1	·	-1	18	24	·	·
CC(=O)N1CCC2(CC1)CC(=O)c1cc(OCC(=O)N3CCCC3)ccc1O2	-2	6	·	60*	9	48*	45*
CCOc1ccc(S(=O)(=O)NCCc2cn3ccccc3n2)cc1	-1	-14	-1	7	3	·	·
Cc1oc2cc(O)ccc2c(=O)c1Oc1ccc(F)cc1	-1	-6	2	103*	15	0	-5
O=C(O)c1ccc2c(c1)C(=O)N(CCc1ccccc1)C2=O	-1	-3	1	85*	-1	174*	132*
O=c1[nH]c(/C=C/c2ccc(Br)cc2)nc2ccccc12	-5	6	-1	0	-2	·	·
O=C(NCCO)c1ccc2[nH]c3ccccc3c2c1	-4	0	-1	35*	-11	-2	-4
COc1cc2[nH]c(=S)nc(NCC3CCCO3)c2cc1OC (stereo unspecified)	-3	-9	3	75*	22	83*	61*
CC(C)NC(=O)Nc1ccc2c(c1)C(=O)N([C@@H](C)CO)C[C@@H](C)[C@@H](CN(C)C(=O)c1ccncc1)OCCCC[C@H](C)O2	·	·	-2	·	·	·	·
CCOCCCNC(=O)c1cc2c(=O)n3cccc(C)c3nc2n1C	-2	-3	-2	15	14	·	·
CC(C)N1CCc2c(sc(NC(=O)c3ccc4ccccc4c3)c2C(N)=O)C1	-4	-10	-7	1	10	·	·
COc1ccc2oc(C(=O)OC(C)C(=O)NC3(C#N)CCCCC3)c(C)c2c1 (stereo unspecified)	-3	8	-1	28*	-7	39*	29*
CNc1oc(-c2ccco2)nc1C#N	-2	8	·	68*	9	46*	45*
Cc1ccc(C)c(/C=N/n2cc(-c3ccccc3)[nH]c2=S)c1	0	3	·	43*	1	+	+
Cc1ccc(S(=O)(=O)Nc2ccc3c(c2)C(=O)N([C@@H](C)CO)C[C@H](C)[C@H](CN(C)C(=O)Cc2ccccc2)OCCCC[C@@H](C)O3)cc1	·	·	0	·	·	·	·
COCCNc1oc(/C=C/c2ccc(F)cc2)nc1S(=O)(=O)c1ccccc1	0	6	0	19	17	·	·
N#Cc1c(-c2ccco2)cc(C2CC2)nc1N	-4	2	-2	49*	25	13	-1	GDH-TPI dose=2.6*
COCC(C)NC(=O)c1ccc2nc(-c3ccccc3)c(-c3ccccc3)nc2c1 (stereo unspecified)	0	-4	-1	42*	18	52*	49*
Cc1cccc(C(=O)NCCCn2ccnc2)c1C	1	1	·	-1	-6	·	·
OC[C@@H]1[C@@H](c2ccc(-c3ccc(F)cc3)cc2)[C@@H]2CN(Cc3ccccn3)CCCCN12	·	·	-1	·	·	·	·
COc1ccc(-c2ccc(-c3nnc(Cc4ccc(OC)c(OC)c4)o3)cc2)cc1	-4	-1	-1	39*	15	-4	-2
CCOC(=O)Cc1cc(=O)n2[nH]cc(-c3ccc(Cl)cc3)c2n1	0	-25	-4	21	6	·	·

Screening results deposited in PubChem by several laboratories.
